Jurkat NFkB inh – inhibitors of induced NF-kB luciferase reporter, primary screen, TCR NF-kB activation inhibitor project, cell-based, luminescence, uHTS; hit rate 0.53% among 330,000; inhibition, % at 4 µM; Jurkat, PMA/ionomycin-induced NF-kB luciferase reporter; in the data active = inhibition above about 50%
697 NFkB inh – inhibitors of PMA/ionomycin-induced NF-kB reporter, 697 cells, primary screen, B-cell NF-kB inhibitor project, cell-based, luminescence, uHTS. 697 B-cell NF-kB luciferase reporter, 16 h. inhibition, % at 4 µM. hit rate 0.33% among 330,000. AID 435022, 2010; in the data active = inhibition above about 35%
TAG inh – inhibitors of triacylglycerol accumulation, primary screen, cell-based, uHTS, fluorescence, H9c2. AID 651582, 2012. inhibition, % at 12.5 µM. hit rate 0.66% among 230,000. H9c2 cells, Nile Red lipid (TAG) fluorescence; cells loaded with 200 µM oleic acid;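 active = pattern-corrected inhibition of lipid staining of at least 50% with the nuclear-stain viability signal not falling by more than 50%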;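 note: 0% = DMSO wells and 100% = triacsin C control wells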
Gli-Sufu antag – Gli-Sufu pathway antagonists, primary screen, luciferase luminescence, Sufu-KO-LIGHT cells, uHTS | Sufu-KO-LIGHT fibroblasts, Gli luciferase reporter luminescence | inhibition, % at 5 µM | hit rate 0.74% among 340,000 | AID 588413, 2011;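 active = inhibition above about 55%, limit read from the data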;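 note: 0% = DMSO-treated cells and 100% = wells with medium but no cells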
COUP-TFII inh – NR2F2 transcriptional activity inhibitors, primary screen, cell-based, luciferase reporter, HEK293T, luminescence; COUP transcription factor 2 (Homo sapiens), P24468; HEK293T NGFI-A luciferase reporter; inhibition, % at 8.6 µM; hit rate 0.7% among 370,000;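 active = inhibition above a per-plate cutoff, mean inhibition of test wells between control levels plus 3 SD, cut at about 38% in these data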;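 note: cells cotransfected with COUP-TFII expression vector driving the NGFI-A reporter; 0% = median of COUP-TF2 test wells and 100% = reporter-only cells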
Target sequence (P24468 whole entry, looked up): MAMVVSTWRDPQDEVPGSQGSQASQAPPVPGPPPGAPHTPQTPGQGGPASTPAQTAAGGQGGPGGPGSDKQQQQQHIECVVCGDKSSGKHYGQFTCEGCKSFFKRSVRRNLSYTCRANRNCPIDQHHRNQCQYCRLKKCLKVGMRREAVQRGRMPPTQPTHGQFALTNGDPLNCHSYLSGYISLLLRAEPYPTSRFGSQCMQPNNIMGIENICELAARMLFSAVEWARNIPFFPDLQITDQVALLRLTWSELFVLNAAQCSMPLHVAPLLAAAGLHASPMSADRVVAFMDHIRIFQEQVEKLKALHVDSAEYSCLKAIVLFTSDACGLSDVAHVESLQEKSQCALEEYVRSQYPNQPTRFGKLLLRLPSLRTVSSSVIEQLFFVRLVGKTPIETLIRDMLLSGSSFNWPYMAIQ
Cardio protect – cardioprotection against H2O2-induced cell death, primary screen, uHTS, H9c2 cells, ATPLite luminescence | H9c2 cardiomyocytes, H2O2 injury protection, 2 h | protection from H2O2 cell death, % at 20 µM | hit rate 0.63% among 360,000;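 active = compounds giving at least 50% protection of heart cells from peroxide-induced death in the single-dose screen, raw or plate-pattern-corrected value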;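 note: 0% = DMSO wells with peroxide and 100% = DMSO wells without peroxide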
697 NFkB conf – PMA/ionomycin-induced NF-kB reporter inhibitors, 697 retest, confirmation, B-cell NF-kB inhibitor project, cell-based, luminescence, single concentration; shares compounds with 697 NFkB inh; 697 B-cell NF-kB luciferase, 16 h; inhibition, % at 4 µM; hit rate 35% among 2,000; in the data active = inhibition mostly above about 28%, no sharp cut-off; inactive = mostly below about 22%
* marks the source's active call; other numbers are inactive results; i = inactive; . = no result shown. Hits are enriched below; roughly 2.6% of the tested compounds scored in any of these assays.

SMILES | Jurkat NFkB inh | 697 NFkB inh | TAG inh | Gli-Sufu antag | COUP-TFII inh | Cardio protect | 697 NFkB conf
COc1cccc(C(=O)Nc2ccc3c(cc2=O)[C@@H](NC(C)=O)CCc2cc(OC)c(OC)c(OC)c2-3)c1 | 47 | 4 | . | 5 | . | 24 | .
Cc1csc(NC(=O)/C=C/c2ccc3c(c2)OCO3)n1 | -4 | 70* | -1 | -63 | -33 | -12 | 64*
N/C(=N\OC(=O)COc1ccc(Cl)cc1Cl)c1ccccn1 | -123 | -209 | . | -93 | -13 | -20 | .
CCCCNC(=O)C[C@H]1C[C@@]2(C(=O)OC)C(=C[C@H](C3CCCC3)O[C@@H]2C)N(CCc2ccc(OC)c(OC)c2)C1=O | . | . | . | . | 19 | . | .
Cc1ccc(-c2nn(C)c(=O)c3ccccc23)cc1S(=O)(=O)N1CCCC1 | -5 | -18 | 2 | 14 | -34 | -3 | .
COc1ccc(C(=O)Nc2ccc(NC(=O)CSc3nnc(-c4ccncc4)n3C)cc2)cc1 | -12 | 38* | . | -15 | -8 | 1 | 3
O=C(CCC1CCCCC1)NCc1cccnc1 | 2 | 16 | . | -3 | -9 | -2 | .
CCOC(=O)c1nn(-c2ccc3c(c2)CCN3C(C)=O)cc1O | -32 | 36* | . | -65 | -46 | -11 | 22
Cc1ccc(C(=O)C(C)OC(=O)c2ccccc2[N+](=O)[O-])cc1 (stereo not drawn) | -115 | -271 | . | -81 | -70 | -23 | -210
CCn1c(Cc2cccs2)nnc1SCC(=O)Nc1ccccc1-c1ccccc1 | . | . | . | . | 4 | . | .
COc1ccc(/C=C2\SC(=S)N(CCC(=O)Nc3cccc(C(=O)O)c3)C2=O)cc1 | -5 | 42* | -5 | 6 | -5 | -8 | 39*
O=C(Nc1ccc2c(c1)Cc1ccccc1-2)NC1CCCCN(Cc2cccc(Cl)c2)C1=O (stereo not drawn) | . | . | . | . | -7 | . | .
COc1ccc2ccccc2c1C=NNC(=O)c1cc(-c2ccc(C)c(C)c2)n[nH]1 | . | . | . | . | -6 | . | .
CCc1n[nH]c(=S)n1/N=C/c1cc(Br)c(O)c(OC)c1 | -1 | 36* | -21 | -3 | 4 | -5 | -2
Cc1nn(C)cc1CN1CCC(CO)(CCOc2ccccc2)CC1 | -3 | 43* | -11 | 5 | -4 | -5 | 11
CC(C)C[C@@H]1NC(=O)[C@H]2C[C@@]3(C)c4ccccc4N[C@H]3N2C1=O | . | . | . | . | 1 | . | .
NC(=O)N/N=C/c1cn(-c2ccccc2)nc1-c1cccs1 | -36 | -5 | 7 | -36 | -31 | -9 | .
O=C(NCc1cccc(Cl)c1)O[C@H]1CC[C@@]23CCCN2C(=O)CCC[C@H]3C1 | . | . | . | . | 7 | . | .
O=C(c1cc(-c2ccc(F)cc2)on1)N1CCCCCC1 | -132 | -162 | . | -116 | -57 | -3 | .
O=S(=O)(c1ccc(Br)cc1Cl)N1CCN(CCO)CC1 | 7 | 13 | -7 | 0 | 8 | -2 | .
COC(=O)C1=C(C)N(Cc2ccccc2C(F)(F)F)C(=NCc2ccc(OC)cc2)NC1c1ccc(F)cc1 (stereo not drawn) | . | . | . | . | -8 | . | .
C=CCOc1ccc(C2NC(=O)c3ccccc3O2)cc1OCC (stereo not drawn) | 13 | -13 | 4 | -21 | 5 | -1 | .
CCC1(c2ccc(Cl)cc2)NC(=O)N(CC(=O)NC2CCCC(C)C2C)C1=O (stereo not drawn) | 22 | 39* | 14 | 1 | 18 | -4 | -1
CC(=C/c1ccco1)/C=N/NC(=O)CSc1nnc(SCc2ccc(C)cc2)s1 | -2 | 52* | -16 | -18 | 10 | -12 | 50*
COC(=O)[C@]12C[C@H](CC(=O)NCCCCc3ccccc3)C(=O)N(Cc3ccc4c(c3)OCO4)C1=C[C@H](C(C)C)O[C@@H]2C1CC1 | . | . | . | . | 21 | . | .
SMILES | Jurkat NFkB inh | 697 NFkB inh | TAG inh | Gli-Sufu antag | COUP-TFII inh | Cardio protect | 697 NFkB conf
Clc1ccc(Nc2ncnc3c2cnn3-c2ccccc2)cc1 | -63 | -67 | -25 | -41 | -7 | -38 | .
COc1ccc(Oc2ccc3c(C(F)(F)F)cc(C(F)(F)F)nc3n2)cc1 | -6 | -1 | . | -23 | 11 | -5 | .
CC1=N/C(=C\c2ccc([N+](=O)[O-])cc2)C(=O)N1c1ccc(C)c(Cl)c1 | . | . | . | . | 15 | . | .
COc1ccccc1CCn1cnc(-c2ccc(Br)cc2)c1CC(C)C | . | . | . | . | 10 | . | .
Cc1nn(C)c2ncc(C(=O)c3ccccc3O)cc12 | -11 | 4 | . | 2 | 1 | 1 | .
CCn1c(N2CCN(C(=O)c3ccco3)CC2)nc2ccccc21 | 0 | -5 | . | 19 | -8 | -1 | .
COc1ccc(N2CCN(CCNS(=O)(=O)c3c(C(C)C)cc(C(C)C)cc3C(C)C)CC2)cc1 | . | . | . | . | 13 | . | .
Cc1nn(C)c(C)c1CN(C)C(=O)c1cnn2c1NC(c1ccccc1)CC2C(F)(F)F (stereo not drawn) | 14 | 39* | . | 20 | -22 | 0 | 27
O=C(Nc1nccs1)c1sc2ccccc2c1Cl | -115 | -352 | -3 | 12 | -28 | -19 | -326
CC(NC(=O)C1CCC(CNc2c(N3CCCCC3)c(=O)c2=O)CC1)c1ccccc1 (stereo not drawn) | 12 | 36* | 12 | -6 | 13 | 5 | -11
c1coc(-c2nc3c4ccccc4ccn3c2Cc2ccsc2)c1 | . | . | . | . | -53 | . | .
O=c1oc(C2(O)CCCCC2)cc2ccccc12 | -5 | 3 | 18 | 4 | -6 | 4 | .
COC(=O)[C@]12C[C@H](CC(=O)N3CCCCC3)C(=O)N(Cc3ccco3)C1=C[C@H](C1CCCC1)O[C@@H]2C | . | . | . | . | -19 | . | .
COC(=O)[C@]12C[C@H](CC(=O)N3CCC(c4ccccc4)CC3)C(=O)N(CCc3ccc(OC)c(OC)c3)C1=C[C@H](COCc1ccccc1)O[C@@H]2C | . | . | . | . | 22 | . | .
O=CNc1cc(-c2ccsc2)cn2c(-c3ccccc3)cnc12 | . | . | 2 | . | 9 | -15 | .
COc1cc(-c2cc3nc(NCCc4ccncc4)ccn3n2)cc(OC)c1OC | . | . | 23 | . | -78 | 16 | .
Cc1cc2[nH]c(=O)cc(-c3ccccc3)n2n1 | -8 | -9 | . | -13 | -41 | -11 | .
Cc1ccc2c(c1)C1CS(=O)(=O)N(C3CCCC3)C(=O)N1C2 (stereo not drawn) | . | . | . | . | -13 | . | .
Cc1ccc(-c2cc(C(=O)NCCCN3CCOCC3)no2)cc1 | 2 | 87* | . | 38 | 18 | -6 | 85*
NNC(=O)COc1ccc(-c2nccc(-c3ccc(F)cc3)n2)cc1 | 8 | 60* | . | 18 | 15 | 0 | 50*

Compound activity from PubChem BioAssay.
